# About 83,000 compounds went through this panel and 20% of them were active in at least one assay; those are over-represented in the sample as a whole.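 How to read the values: 0–100, growth inhibition (40 = 60% inhibited); 0, no net growth; -100 to 0, cell death (-40 = 40% of starting cells died; -100 = all dead).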 Unmarked numbers belong to inactive results. The calls were made as follows: active = growth percent below 10; inactive = the rest.
# Tested on: MDA-MB-468 breast
# Assay: NCI-60 one-dose screen, 48 h (100 = growth as untreated, 0 = no growth, -100 = all killed)
# Settings: 10 µM unless noted
row,Compound,growth [%]
1,Cc1nc2cc(Nc3nc(N4CCOCC4)nc(N4CCN(C)CC4)n3)ccc2n1Cc1ccccc1,111
2,NS(=O)(=O)c1ccc(Nc2nc(N/N=C/c3ccc(C(F)(F)F)cc3)nc(Nc3ccccc3)n2)cc1,34.3
3,CCCCN(CCCC)Cc1c(C)[nH]c2cc(OC)ccc2c1=O,113
4,CC1CCN(CCOc2ccc(CNc3ccc4nc(CCC5CCCCC5)[nH]c4c3)cc2)CC1,14.2
5,COc1cc2c(c3c1c(=O)c1cccc(F)c1n3C)C=CC(C)(C)O2,42.7
6,CCN1CCN(CCOc2ccc(CNc3ccc4nc(CCC5CCCCC5)[nH]c4c3)cc2)CC1,35
7,COc1ccc(C(=O)CSc2nnc(-c3cc(-c4ccccc4)nc4ccccc34)o2)cc1,104
8,COC(=O)C1(CC(C)=O)NC(=S)NC(=O)C1C#N (stereo not drawn),96
